Measured values published in PubChem BioAssay AID977607 (Broad Institute, 2014).
In all, about 1,500 compounds went through this assay and about 460 (31%) were called active. Inconclusive results (about 1%) are left out.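 The calls were made as follows: active = curve reaches 40% activation over neutral controls at an AC40 no higher than the top valid tested concentration; inconclusive = no clear call, values can overlap the other calls; inactive = signal moving opposite to the expected increase, and the rest.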 A selection follows. Results with a measured potency or affinity are listed apart.

Assay: activators of glucose-dependent insulin secretion, dose response, cell-based, INS-1E, Gaussia luciferase, luminescence, cherry-pick, set 2 (AID 977607);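 also: 0% = median of the plate neutral control wells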
Conditions: INS-1E GLuc insulin secretion reporter, 2-3 h, hits give high values; at 35 µM, 100% = signal doubled over neutral wells unless noted

Max activation, inactive:
O=C(O)CCCC(=O)N1CCN(c2nc(-c3ccccc3)c3ccccc3n2)CC1 16.9% [at 0.42 µM, 100% = signal doubled over neutral wells]
CS(=O)(=O)N1CCN(c2ccccc2NC(=O)c2ccco2)CC1 22.3%
O=C(Nc1ccccc1N1CCOCC1)C1=NN(c2ccccc2)C(=O)CC1 16.2%
CC1(C(=O)NCC2CCCCC2)CCN1CCc1ccccc1 (stereo unspecified) -18.8% [at 0.0016 µM, 100% = signal doubled over neutral wells]
CC(C)(C)OC(=O)N1CCCN(C(=O)c2ccc(Cl)cc2)CC1 -21.4% [at 0.135 µM, 100% = signal doubled over neutral wells]
CN1CCN(C(=O)c2cccc(-c3cnc4cnc(-c5ccccc5Oc5ccccc5)cn34)c2)CC1 -43%
N#CN=CN1CC=C(c2ccc(Cl)cc2)CC1 30.6% [at 3.8 µM, 100% = signal doubled over neutral wells]
CC1=NN(C(N)=S)C(=O)C1N=Nc1ccccc1C (stereo unspecified) -15.4%
Cc1cc(C)n(-c2nc(NCCN(C)C)c3c4c(sc3n2)CCCC4)n1 22.9%
O=C(Cn1[nH]c(=O)c2ccccc2c1=O)OCC(=O)c1ccc(F)cc1 -10.7% [at 0.046 µM, 100% = signal doubled over neutral wells]
CC(=O)Nc1nc(CC(C)C)cc(-c2ccco2)c1C#N -15.6% [at 0.135 µM, 100% = signal doubled over neutral wells]
CCOC(=O)c1sc2ncn(/N=C/c3cccnc3)c(=O)c2c1C -22.4% [at 0.0016 µM, 100% = signal doubled over neutral wells]
Cc1cccc(C)c1NC(=O)NC1CCc2ccccc21 (stereo unspecified) -27.2%
Cc1noc(C)c1NC(=O)N(C)C[C@H]1Oc2c(NC(=O)C3CCCCC3)cccc2C(=O)N([C@H](C)CO)C[C@@H]1C -26.4% [at 0.015 µM, 100% = signal doubled over neutral wells]
COc1ccc(C(=O)c2cnc[nH]2)cc1OC -12% [at 0.015 µM, 100% = signal doubled over neutral wells]
CCC(c1nnnn1-c1ccc2c(c1)OCCO2)N1CCc2ccccc2C1 (stereo unspecified) 36.8% [at 1.2 µM, 100% = signal doubled over neutral wells]
